# Laboratory results published in paper PMC7862700, “An all-to-all approach to the identification of sequence-specific readers for epigenetic DNA modifications on cytosine”.
# How the values were obtained:
# Experiment in all cases: DAPPL (digital affinity profiling via proximity ligation, sequencing); 10 mM Tris-HCl pH 7.5, 50 mM NaCl, 1 mM DTT, 4% glycerol, room temperature, 30 min; GST-TFs on glutathione beads, 16-mer random dsDNA library, 0.1% formaldehyde crosslink after washing; high values mean tight binding
# FLI1 = target: T1, FLI1 (Homo sapiens, UniProt Q01543 1-452); conditions: protein: recombinant; tags: N-terminal GST; dsDNA, one strand shown
# T1 sequence: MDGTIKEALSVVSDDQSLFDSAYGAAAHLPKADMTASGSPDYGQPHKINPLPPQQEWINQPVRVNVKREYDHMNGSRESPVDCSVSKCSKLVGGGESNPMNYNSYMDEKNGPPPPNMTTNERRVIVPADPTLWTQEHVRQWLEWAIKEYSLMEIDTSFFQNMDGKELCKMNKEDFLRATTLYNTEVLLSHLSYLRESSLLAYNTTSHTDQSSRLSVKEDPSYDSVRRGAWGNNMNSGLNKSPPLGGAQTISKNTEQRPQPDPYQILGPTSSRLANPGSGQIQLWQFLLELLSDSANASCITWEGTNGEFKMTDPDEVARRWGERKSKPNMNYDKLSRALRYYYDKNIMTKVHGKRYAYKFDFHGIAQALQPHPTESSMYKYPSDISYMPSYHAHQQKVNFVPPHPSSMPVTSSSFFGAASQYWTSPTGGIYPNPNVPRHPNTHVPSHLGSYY
# Method in brief: (§1)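 Pools of DNA-barcoded human transcription factors, expressed in yeast as GST fusions on glutathione beads and combined with a tag-only sample, were incubated with 200 nmole of a 16-mer random double-stranded DNA library. Incubation took 30 min at room temperature in Tris/NaCl/DTT/glycerol buffer and was followed by washing, 0.1% formaldehyde crosslinking, proximity ligation (BsaI/T4 ligase, 1 h, 37 °C), PCR amplification and sequencing on an Illumina NextSeq500. Binding signal is the ratio of a hexamer's read frequency for a factor to its frequency for the tag-only sample.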
# ELK1 = target: T2, ELK1 (Homo sapiens, UniProt P19419 1-428); conditions: protein: recombinant; tags: N-terminal GST; dsDNA, one strand shown
# T2 sequence: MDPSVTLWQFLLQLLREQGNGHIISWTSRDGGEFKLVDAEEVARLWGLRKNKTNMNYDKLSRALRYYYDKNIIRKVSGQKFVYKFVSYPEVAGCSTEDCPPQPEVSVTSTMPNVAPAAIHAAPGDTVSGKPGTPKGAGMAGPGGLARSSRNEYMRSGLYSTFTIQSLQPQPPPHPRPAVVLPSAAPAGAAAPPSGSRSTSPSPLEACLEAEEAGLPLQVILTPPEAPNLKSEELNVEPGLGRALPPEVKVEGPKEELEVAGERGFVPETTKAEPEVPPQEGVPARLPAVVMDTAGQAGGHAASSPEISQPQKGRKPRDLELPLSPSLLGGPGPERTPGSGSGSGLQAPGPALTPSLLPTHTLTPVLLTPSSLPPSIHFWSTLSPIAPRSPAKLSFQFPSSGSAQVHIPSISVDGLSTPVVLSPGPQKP
# Method in brief: as §1
# GABPA = target: T3, GABPA (Homo sapiens, UniProt Q06546 1-454); conditions: protein: recombinant; tags: N-terminal GST; dsDNA, one strand shown
# T3 sequence: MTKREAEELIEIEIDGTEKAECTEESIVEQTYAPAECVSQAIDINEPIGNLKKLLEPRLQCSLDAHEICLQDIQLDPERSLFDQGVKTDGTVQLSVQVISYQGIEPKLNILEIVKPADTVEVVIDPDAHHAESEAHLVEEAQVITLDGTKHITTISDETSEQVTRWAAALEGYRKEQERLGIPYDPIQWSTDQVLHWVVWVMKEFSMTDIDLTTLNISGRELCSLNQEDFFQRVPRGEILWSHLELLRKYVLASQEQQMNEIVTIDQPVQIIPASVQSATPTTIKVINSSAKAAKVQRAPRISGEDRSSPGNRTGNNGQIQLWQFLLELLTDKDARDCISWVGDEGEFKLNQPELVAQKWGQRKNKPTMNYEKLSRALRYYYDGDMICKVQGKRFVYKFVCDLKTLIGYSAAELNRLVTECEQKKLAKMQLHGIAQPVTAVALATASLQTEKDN
# Method in brief: as §1
# ERG = target: T4, ERG (Homo sapiens, UniProt P11308 1-479); conditions: protein: recombinant; tags: N-terminal GST; dsDNA, one strand shown
# T4 sequence: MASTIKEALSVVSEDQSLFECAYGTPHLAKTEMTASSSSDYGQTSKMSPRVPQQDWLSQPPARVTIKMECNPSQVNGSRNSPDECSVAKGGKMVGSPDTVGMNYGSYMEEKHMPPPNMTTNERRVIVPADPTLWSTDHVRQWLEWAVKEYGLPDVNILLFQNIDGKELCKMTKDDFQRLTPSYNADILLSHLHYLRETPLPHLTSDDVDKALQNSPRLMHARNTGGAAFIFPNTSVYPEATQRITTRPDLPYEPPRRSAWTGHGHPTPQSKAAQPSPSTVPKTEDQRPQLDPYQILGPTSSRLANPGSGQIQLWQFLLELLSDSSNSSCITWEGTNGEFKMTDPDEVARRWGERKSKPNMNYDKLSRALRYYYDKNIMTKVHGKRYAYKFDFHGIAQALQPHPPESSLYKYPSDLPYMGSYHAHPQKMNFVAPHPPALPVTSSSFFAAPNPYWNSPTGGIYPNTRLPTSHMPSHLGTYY
# Method in brief: as §1
# ELF1 = ELF1 (Homo sapiens, UniProt P32519 1-619); conditions: protein: recombinant; tags: N-terminal GST; dsDNA, one strand shown
# Method in brief: as §1
# EHF = target: T5, EHF (Homo sapiens, UniProt Q9NZC4 1-300); conditions: protein: recombinant; tags: N-terminal GST; dsDNA, one strand shown
# T5 sequence: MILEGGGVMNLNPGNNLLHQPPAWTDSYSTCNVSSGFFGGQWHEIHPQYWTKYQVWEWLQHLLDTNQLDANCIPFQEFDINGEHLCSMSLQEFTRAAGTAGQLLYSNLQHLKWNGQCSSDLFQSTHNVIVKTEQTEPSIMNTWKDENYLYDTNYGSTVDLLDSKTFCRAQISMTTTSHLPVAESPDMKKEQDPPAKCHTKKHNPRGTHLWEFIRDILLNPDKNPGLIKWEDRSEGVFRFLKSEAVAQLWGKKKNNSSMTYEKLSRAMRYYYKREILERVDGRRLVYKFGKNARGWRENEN
# Method in brief: as §1
# SPI1 = SPI1 (Homo sapiens, UniProt P17947 1-270); conditions: protein: recombinant; tags: N-terminal GST; dsDNA, one strand shown
# Method in brief: as §1
# SPIB = SPIB (Homo sapiens, UniProt Q01892 1-262); conditions: protein: recombinant; tags: N-terminal GST; dsDNA, one strand shown
# Method in brief: as §1
# ELK3 = target: T6, ELK3 (Homo sapiens, UniProt P41970 1-407); conditions: protein: recombinant; tags: N-terminal GST; dsDNA, one strand shown
# T6 sequence: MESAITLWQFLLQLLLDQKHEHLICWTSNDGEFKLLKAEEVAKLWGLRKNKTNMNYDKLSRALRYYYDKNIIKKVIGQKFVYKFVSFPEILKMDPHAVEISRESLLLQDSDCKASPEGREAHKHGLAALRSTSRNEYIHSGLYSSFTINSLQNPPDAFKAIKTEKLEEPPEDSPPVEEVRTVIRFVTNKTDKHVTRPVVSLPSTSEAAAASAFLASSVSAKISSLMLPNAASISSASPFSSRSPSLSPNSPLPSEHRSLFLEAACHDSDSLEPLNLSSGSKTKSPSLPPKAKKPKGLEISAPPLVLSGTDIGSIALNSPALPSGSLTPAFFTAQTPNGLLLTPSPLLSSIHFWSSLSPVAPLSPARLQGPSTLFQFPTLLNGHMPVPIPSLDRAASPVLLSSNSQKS
# Method in brief: as §1
# FEV = target: T7, FEV (Homo sapiens, UniProt Q99581 1-238); conditions: protein: recombinant; tags: N-terminal GST; dsDNA, one strand shown
# T7 sequence: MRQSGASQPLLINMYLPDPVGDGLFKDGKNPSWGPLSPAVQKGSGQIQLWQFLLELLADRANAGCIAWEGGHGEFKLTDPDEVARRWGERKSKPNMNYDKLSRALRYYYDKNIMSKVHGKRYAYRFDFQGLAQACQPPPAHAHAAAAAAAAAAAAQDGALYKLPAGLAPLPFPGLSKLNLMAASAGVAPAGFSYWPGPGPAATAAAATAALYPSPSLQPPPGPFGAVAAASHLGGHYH
# Method in brief: as §1
# ETV5 = ETV5 (Homo sapiens, UniProt P41161 1-510); conditions: protein: recombinant; tags: N-terminal GST; dsDNA, one strand shown
# Method in brief: as §1
# HSF1 = HSF1 (Homo sapiens, UniProt Q00613 1-529); conditions: protein: recombinant; tags: N-terminal GST; chain copies: 3; dsDNA, one strand shown
# Method in brief: as §1
# SPIC = target: T8, SPIC (Homo sapiens, UniProt Q8N5J4 1-248); conditions: protein: recombinant; tags: N-terminal GST; dsDNA, one strand shown
# T8 sequence: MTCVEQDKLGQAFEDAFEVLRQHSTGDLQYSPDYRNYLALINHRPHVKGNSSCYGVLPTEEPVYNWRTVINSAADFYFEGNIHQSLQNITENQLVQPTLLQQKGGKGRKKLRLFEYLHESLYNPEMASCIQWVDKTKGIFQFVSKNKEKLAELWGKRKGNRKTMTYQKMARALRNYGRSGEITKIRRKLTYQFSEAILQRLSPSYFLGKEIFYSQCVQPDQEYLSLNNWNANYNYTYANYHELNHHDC
# Method in brief: as §1
# ELF4 = ELF4 (Homo sapiens, UniProt Q99607 1-663); conditions: protein: recombinant; tags: N-terminal GST; dsDNA, one strand shown
# Method in brief: as §1
# ELK4 = target: T9, ELK4 (Homo sapiens, UniProt P28324-2 1-405); conditions: protein: recombinant; tags: N-terminal GST; dsDNA, one strand shown
# T9 sequence: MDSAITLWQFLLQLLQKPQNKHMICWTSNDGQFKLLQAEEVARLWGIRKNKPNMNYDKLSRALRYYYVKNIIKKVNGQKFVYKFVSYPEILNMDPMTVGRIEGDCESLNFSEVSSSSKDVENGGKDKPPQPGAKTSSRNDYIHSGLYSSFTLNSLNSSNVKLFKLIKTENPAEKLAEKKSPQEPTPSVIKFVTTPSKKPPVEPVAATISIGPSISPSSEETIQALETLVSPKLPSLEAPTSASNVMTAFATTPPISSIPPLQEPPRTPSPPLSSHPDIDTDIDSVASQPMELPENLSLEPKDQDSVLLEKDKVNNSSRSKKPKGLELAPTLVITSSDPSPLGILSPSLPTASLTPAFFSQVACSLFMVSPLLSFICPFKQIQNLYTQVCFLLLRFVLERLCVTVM
# Method in brief: as §1
# ETV2 = target: T10, ETV2 (Homo sapiens, UniProt O00321 1-342); conditions: protein: recombinant; tags: N-terminal GST; dsDNA, one strand shown
# T10 sequence: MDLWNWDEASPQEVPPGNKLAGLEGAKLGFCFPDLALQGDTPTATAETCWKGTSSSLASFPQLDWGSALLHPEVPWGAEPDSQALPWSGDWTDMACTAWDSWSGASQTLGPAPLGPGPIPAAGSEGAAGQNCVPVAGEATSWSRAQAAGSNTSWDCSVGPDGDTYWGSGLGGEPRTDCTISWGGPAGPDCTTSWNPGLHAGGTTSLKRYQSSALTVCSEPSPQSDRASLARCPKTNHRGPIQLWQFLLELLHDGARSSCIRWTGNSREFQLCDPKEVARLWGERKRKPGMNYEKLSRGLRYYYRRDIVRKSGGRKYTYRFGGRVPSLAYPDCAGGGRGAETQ
# Method in brief: as §1
# ELF3 = target: T11, ELF3 (Homo sapiens, UniProt P78545 1-371); conditions: protein: recombinant; tags: N-terminal GST; dsDNA, one strand shown
# T11 sequence: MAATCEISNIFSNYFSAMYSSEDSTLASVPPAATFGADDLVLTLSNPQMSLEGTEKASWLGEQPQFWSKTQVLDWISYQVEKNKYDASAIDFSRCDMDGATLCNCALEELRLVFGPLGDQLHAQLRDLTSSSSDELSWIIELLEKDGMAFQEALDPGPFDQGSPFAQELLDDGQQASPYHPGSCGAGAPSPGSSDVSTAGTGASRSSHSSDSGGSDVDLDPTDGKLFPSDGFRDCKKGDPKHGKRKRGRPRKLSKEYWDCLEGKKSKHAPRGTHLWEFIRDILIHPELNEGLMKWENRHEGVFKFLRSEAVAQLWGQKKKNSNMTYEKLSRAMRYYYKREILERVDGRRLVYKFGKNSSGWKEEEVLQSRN
# Method in brief: as §1
# CRX = CRX (Homo sapiens, UniProt O43186 1-299); conditions: protein: recombinant; tags: N-terminal GST; dsDNA, one strand shown
# Method in brief: as §1
# ETV1 = ETV1 (Homo sapiens, UniProt P50549 1-477); conditions: protein: recombinant; tags: N-terminal GST; dsDNA, one strand shown
# Method in brief: as §1
# Sequence of ELF4 (Q99607 whole entry): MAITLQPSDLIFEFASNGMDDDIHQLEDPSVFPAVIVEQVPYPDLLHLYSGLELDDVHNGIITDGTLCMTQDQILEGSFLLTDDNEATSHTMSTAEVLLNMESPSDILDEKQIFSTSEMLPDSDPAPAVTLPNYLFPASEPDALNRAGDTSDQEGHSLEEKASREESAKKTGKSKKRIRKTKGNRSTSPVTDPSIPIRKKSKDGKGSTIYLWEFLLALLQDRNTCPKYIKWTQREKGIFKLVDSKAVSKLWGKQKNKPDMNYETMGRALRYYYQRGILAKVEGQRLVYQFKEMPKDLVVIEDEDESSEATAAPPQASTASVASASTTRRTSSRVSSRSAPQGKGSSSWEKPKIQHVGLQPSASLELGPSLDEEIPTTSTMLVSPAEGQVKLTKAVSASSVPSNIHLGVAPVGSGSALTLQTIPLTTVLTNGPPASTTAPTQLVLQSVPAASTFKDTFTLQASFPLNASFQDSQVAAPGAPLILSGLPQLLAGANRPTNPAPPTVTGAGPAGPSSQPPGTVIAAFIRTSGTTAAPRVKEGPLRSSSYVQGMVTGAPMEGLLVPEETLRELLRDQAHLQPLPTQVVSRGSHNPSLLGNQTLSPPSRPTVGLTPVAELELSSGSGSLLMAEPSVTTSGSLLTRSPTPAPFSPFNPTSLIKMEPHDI
# Sequence of CRX (O43186 whole entry): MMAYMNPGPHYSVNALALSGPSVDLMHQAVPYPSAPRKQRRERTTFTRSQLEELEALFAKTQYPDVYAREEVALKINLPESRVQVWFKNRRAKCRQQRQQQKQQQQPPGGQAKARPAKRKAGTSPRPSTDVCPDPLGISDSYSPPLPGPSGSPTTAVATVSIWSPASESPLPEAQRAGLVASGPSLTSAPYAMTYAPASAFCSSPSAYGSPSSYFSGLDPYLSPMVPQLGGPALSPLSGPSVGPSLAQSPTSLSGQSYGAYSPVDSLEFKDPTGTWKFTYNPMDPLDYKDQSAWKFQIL
# Sequence of HSF1 (Q00613 whole entry): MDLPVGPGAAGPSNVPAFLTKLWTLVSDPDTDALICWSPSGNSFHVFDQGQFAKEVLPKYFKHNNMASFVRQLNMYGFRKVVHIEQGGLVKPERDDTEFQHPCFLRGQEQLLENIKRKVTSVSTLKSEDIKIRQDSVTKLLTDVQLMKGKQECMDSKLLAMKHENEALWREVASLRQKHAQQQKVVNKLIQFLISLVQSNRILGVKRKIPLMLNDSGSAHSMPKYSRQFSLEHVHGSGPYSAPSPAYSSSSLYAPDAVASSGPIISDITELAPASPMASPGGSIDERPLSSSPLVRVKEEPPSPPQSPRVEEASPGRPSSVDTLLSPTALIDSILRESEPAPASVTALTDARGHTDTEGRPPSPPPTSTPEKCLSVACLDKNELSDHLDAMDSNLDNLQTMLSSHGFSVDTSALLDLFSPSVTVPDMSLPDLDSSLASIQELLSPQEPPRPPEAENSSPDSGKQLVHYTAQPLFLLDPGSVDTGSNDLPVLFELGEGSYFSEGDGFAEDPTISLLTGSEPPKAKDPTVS
# Sequence of ETV5 (P41161 whole entry): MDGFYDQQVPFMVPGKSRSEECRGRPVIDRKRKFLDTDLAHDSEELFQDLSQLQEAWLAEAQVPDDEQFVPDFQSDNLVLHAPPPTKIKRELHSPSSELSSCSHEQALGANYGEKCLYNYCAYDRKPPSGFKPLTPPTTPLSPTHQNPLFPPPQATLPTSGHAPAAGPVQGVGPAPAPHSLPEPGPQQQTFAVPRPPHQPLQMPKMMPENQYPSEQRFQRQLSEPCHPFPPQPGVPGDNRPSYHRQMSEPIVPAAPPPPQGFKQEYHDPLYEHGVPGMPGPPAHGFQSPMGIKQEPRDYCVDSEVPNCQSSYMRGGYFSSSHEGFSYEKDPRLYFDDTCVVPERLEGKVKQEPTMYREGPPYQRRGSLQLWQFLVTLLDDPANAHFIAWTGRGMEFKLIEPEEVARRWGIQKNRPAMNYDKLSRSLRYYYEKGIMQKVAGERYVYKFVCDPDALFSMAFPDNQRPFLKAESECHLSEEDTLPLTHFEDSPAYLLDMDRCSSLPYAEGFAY
# Sequence of SPIB (Q01892 whole entry): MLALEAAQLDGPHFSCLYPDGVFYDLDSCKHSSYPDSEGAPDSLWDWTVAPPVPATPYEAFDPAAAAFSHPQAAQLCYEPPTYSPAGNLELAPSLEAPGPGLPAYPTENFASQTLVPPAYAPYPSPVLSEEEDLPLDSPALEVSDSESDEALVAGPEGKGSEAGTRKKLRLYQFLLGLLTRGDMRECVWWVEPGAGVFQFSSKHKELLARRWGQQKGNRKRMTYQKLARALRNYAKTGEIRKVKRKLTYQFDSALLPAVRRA
# Sequence of ETV1 (P50549 whole entry): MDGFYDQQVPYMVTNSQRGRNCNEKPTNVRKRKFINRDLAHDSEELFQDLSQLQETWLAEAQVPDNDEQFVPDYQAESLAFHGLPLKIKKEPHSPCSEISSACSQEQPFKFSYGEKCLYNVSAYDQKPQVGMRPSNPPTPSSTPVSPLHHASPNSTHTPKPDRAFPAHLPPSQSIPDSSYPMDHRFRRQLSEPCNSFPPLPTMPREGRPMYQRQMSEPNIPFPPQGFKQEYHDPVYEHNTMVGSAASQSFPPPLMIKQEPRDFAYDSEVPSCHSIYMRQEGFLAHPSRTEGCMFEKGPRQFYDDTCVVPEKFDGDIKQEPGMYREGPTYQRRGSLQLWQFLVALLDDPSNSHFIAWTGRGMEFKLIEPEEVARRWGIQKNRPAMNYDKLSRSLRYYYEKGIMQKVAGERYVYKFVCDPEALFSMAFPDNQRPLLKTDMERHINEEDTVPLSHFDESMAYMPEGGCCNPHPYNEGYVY
# Sequence of ELF1 (P32519 whole entry): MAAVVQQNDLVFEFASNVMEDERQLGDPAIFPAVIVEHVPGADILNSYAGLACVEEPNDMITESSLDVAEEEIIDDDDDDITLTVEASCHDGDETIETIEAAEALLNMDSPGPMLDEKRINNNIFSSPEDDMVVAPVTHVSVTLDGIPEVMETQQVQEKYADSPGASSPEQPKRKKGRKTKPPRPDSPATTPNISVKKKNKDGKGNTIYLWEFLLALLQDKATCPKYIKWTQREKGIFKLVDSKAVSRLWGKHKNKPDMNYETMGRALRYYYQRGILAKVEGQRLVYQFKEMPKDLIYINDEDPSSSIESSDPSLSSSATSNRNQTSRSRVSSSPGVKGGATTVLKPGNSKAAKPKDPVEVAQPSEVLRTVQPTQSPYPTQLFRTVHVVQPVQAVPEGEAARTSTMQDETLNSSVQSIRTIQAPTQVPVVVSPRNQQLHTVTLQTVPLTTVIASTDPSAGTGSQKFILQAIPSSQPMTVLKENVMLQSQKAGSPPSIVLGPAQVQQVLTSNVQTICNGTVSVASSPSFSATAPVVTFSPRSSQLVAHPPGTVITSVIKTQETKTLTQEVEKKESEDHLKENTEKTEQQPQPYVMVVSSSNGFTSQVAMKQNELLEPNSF
sequence,measurement,setting,value
TTTCGA,binding signal,FLI1,"1.36 fold enrichment (6-mer frequency, TF over GST control)"
same,binding signal,ELK1,"1.45 fold enrichment (6-mer frequency, TF over GST control)"
same,binding signal,GABPA,"1.51 fold enrichment (6-mer frequency, TF over GST control)"
same,binding signal,ERG,"1.37 fold enrichment (6-mer frequency, TF over GST control)"
same,binding signal,ELF1,"1.56 fold enrichment (6-mer frequency, TF over GST control)"
same,binding signal,EHF,"1.49 fold enrichment (6-mer frequency, TF over GST control)"
same,binding signal,SPI1,"1.35 fold enrichment (6-mer frequency, TF over GST control)"
same,binding signal,SPIB,"1.48 fold enrichment (6-mer frequency, TF over GST control)"
same,binding signal,ELK3,"1.52 fold enrichment (6-mer frequency, TF over GST control)"
same,binding signal,FEV,"1.48 fold enrichment (6-mer frequency, TF over GST control)"
same,binding signal,ETV5,"1.54 fold enrichment (6-mer frequency, TF over GST control)"
same,binding signal,HSF1,"2.5 fold enrichment (6-mer frequency, TF over GST control)"
same,binding signal,SPIC,"1.18 fold enrichment (6-mer frequency, TF over GST control)"
same,binding signal,ELF4,"1.57 fold enrichment (6-mer frequency, TF over GST control)"
same,binding signal,ELK4,"1.5 fold enrichment (6-mer frequency, TF over GST control)"
same,binding signal,ETV2,"1.32 fold enrichment (6-mer frequency, TF over GST control)"
same,binding signal,ELF3,"1.39 fold enrichment (6-mer frequency, TF over GST control)"
same,binding signal,CRX,"1.86 fold enrichment (6-mer frequency, TF over GST control)"
same,binding signal,ETV1,"1.5 fold enrichment (6-mer frequency, TF over GST control)"
